PostGolgi ctrl: growth inhibition of yeast control strain, primary screen, counter-screen for post-Golgi transport modulator project. inhibition, % at 10 µM. 98,000 tested, 5% active. efflux-deficient yeast background strain, growth absorbance A615, 16 h
PostGolgi yeast: phenotypic screen on post-Golgi transport, primary screen; post-Golgi transport phenotypic cell assay; inhibition, % at 10 µM; 98,000 tested, 0.9% active;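 note: yeast cells grown in 1536-well plates; yeast grown about 18 h at 30C before absorbance read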
sEH act: soluble epoxide hydrolase activators, primary screen, biochemical, human sEH; Bifunctional epoxide hydrolase 2 (Homo sapiens), P34913; 91,000 tested, 0.04% active; activation, % at 2 µM; purified human sEH enzymatic activity, activator screen; AID 717, 2007; in the data active = activation above about 37%
Cav32 inh: Cav3.2 calcium influx blockers – cell-based, Fluo-4 calcium fluorescence, FDSS, MLSMR library, primary screen; B-score at 10 µM; Voltage-dependent T-type calcium channel subunit alpha-1H (Homo sapiens), O95180; AID 449739, 2010; Cav3.2-expressing cells; hits give low values; 100,000 tested, 4% active;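 active = single-dose well whose peak fluorescence ratio is a statistical outlier from its plate by either plate-standardised score or position-corrected B-score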
Target sequence (O95180 whole entry, looked up): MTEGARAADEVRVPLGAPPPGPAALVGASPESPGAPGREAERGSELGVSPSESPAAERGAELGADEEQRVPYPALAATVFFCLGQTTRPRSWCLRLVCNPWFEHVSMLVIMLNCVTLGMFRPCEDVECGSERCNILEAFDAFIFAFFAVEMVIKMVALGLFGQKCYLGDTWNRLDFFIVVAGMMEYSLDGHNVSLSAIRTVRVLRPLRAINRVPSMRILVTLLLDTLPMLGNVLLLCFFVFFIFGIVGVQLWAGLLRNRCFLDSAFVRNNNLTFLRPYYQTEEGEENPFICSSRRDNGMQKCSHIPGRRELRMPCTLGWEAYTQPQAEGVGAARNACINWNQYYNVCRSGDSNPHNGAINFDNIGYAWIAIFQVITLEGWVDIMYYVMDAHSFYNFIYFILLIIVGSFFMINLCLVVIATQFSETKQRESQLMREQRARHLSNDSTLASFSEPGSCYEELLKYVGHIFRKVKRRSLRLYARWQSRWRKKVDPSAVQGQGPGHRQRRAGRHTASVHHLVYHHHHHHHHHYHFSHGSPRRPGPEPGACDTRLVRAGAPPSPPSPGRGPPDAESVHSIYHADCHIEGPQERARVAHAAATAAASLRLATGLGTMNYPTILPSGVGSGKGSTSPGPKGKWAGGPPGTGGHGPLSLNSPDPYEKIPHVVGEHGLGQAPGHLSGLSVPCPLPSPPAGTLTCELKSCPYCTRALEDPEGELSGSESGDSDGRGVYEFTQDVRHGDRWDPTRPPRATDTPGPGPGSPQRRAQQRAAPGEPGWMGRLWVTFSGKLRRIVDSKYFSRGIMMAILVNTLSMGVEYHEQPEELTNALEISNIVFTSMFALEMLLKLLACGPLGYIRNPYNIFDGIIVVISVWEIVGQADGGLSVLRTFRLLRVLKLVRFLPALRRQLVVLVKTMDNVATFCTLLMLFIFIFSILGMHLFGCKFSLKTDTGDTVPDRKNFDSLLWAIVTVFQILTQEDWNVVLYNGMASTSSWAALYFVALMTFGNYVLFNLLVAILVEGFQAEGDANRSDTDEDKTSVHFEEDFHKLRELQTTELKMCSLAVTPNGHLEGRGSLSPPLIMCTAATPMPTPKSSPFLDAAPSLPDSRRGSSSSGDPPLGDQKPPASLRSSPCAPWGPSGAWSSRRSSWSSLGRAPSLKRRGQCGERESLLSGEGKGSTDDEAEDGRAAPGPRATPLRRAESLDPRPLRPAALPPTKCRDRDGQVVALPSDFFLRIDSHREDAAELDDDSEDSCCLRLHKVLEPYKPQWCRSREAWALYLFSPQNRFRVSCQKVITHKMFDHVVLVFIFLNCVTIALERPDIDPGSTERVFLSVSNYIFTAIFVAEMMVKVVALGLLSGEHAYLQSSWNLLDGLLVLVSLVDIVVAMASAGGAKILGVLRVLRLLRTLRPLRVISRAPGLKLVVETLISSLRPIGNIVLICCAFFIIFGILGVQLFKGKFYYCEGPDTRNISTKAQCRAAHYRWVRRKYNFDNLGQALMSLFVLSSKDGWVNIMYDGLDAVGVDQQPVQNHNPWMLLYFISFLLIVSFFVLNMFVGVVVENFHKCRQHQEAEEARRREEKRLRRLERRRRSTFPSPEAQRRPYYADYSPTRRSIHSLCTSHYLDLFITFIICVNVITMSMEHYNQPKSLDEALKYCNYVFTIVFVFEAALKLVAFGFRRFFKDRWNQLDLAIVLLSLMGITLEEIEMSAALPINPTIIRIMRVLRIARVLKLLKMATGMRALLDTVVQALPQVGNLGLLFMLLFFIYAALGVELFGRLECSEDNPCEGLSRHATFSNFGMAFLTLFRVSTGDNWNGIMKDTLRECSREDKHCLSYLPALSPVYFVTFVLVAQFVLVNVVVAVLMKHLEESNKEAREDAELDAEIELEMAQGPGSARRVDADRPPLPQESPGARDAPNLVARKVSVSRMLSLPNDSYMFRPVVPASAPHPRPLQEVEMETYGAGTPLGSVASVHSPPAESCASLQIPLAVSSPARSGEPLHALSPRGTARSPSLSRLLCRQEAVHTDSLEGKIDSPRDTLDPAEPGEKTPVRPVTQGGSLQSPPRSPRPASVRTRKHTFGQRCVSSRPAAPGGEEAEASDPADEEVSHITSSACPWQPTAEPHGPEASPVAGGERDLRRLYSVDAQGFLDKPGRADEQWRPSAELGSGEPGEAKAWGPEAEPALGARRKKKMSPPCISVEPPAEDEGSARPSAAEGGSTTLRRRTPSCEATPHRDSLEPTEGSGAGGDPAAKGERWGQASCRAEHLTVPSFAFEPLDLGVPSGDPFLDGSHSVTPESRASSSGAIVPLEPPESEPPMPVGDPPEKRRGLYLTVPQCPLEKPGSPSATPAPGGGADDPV
sEH inh: soluble epoxide hydrolase inhibitors, primary screen, biochemical, human sEH; Bifunctional epoxide hydrolase 2 (Homo sapiens), P34913; recombinant human sEH enzymatic activity assay; inhibition, % at 2 µM; 91,000 tested, 0.34% active; in the data active = inhibition above about 80%
Starred values were filed as active, the others as inactive; . = no result given. Most compounds without a hit are left out; they make up all but 7.8% or so of the library. Cut-off read from the data, not from the text of the source, unless noted: active = inhibition above about 30%; inactive = the rest.

SMILES | PostGolgi ctrl | PostGolgi yeast | sEH act | Cav32 inh | sEH inh
Cc1ccc2nc(NC(=O)CN(C)S(=O)(=O)c3ccc(Br)s3)sc2c1 | 35* | 21 | -1 | . | 1
CC1CCN(c2ccccc2NC(=O)c2ccc(F)cc2)CC1 | 22 | 4 | 12 | -3.5 | -12
Cc1[nH]nc(-c2ccc(O)cc2O)c1Oc1ccccc1 | 21 | -1 | . | -4.5* | .
COc1ccc(OC)c(NC(=O)C2CC(C)=C(C)CC2C(=O)O)c1 (stereo not given) | -4 | 12 | -5 | -0.64 | 5
CC(C)N(Cc1nc(-c2ccccc2)no1)C(=O)CN(C)S(=O)(=O)c1ccccc1 | 34* | -10 | -13 | 0.11 | 8
CCc1ccc2c(Cl)c(C(=O)N/N=C/c3c[nH]c4ccccc34)sc2c1 | 42* | 1 | 2 | -1 | -1
COc1ccc(Br)cc1/C=N/NC(=O)CNC(=O)/C=C/c1ccccc1 | 17 | 0 | 9 | -7.6* | -8
CC(=O)OCC(=O)NCc1ccc2c(c1)OCO2 | 30* | -6 | 6 | -0.61 | -6
O=Nc1c(O)n(Cc2ccc(Cl)cc2)c2ccccc12 | 17 | -5 | -10 | -0.44 | 11
Cc1cccc(C)c1C(=O)N[C@@H](Cc1ccccc1)C(=O)O | . | . | . | -0.91 | .
O=C(c1cccc2ccccc12)N1CCN(CC2CC=CCC2)CC1 (stereo not given) | 0 | 7 | 7 | -0.24 | -8
O=C(c1ccc(C(=O)N2CCCCCC2)cc1)N1CCCCCC1 | . | . | 11 | 0.51 | -8
O=c1cc(N2CCCCC2)c(-c2ccccc2)nn1Cc1c(Cl)cccc1Cl | 46* | -4 | -6 | -0.22 | 11
Cc1sc(-n2c(C)cc(C=O)c2C)c(C(=O)O)c1C | 1 | 0 | 12 | 0.012 | -15
COc1ccc(NS(=O)(=O)c2ccc(NS(C)(=O)=O)cc2)cc1 | -4 | -6 | 24 | -0.37 | -26
Cc1ccc(CNC(=O)c2cccc(-n3cnnn3)c2)cc1 | 5 | -2 | -21 | -0.2 | 21
CCC(c1nnnn1CCOC)N1CCN(Cc2ccccc2)CC1 (stereo not given) | 31* | -2 | 0 | -0.05 | 5
O=C(O)c1ccc(-n2nnnc2SCc2ccccc2F)cc1 | -5 | -4 | . | -4.1* | .
Cc1ccc(SCCNC(=S)Nc2ccccc2)cc1 | 17 | -3 | -5 | -6.1* | 6
CC(=O)Cn1c(N2CCC(Cc3ccccc3)CC2)nc2c1c(=O)[nH]c(=O)n2C | 10 | -2 | . | 1.6 | .
Cc1cc(C)nc(-n2nc(C)cc2NC(=O)CNC(C)c2ccccc2)n1 (stereo not given) | 34* | 8 | 6 | 0.69 | -1
O=C(CCCCCN1C(=O)c2ccccc2C1=O)Nc1ccc(F)cc1 | . | . | -43 | -0.34 | 44
CCC(C)(C)n1nnnc1C(c1ccccn1)N1CCN(c2cccc(OC)c2)CC1 (stereo not given) | . | . | 1 | -0.29 | 4
Cc1n[nH]c(C)c1S(=O)(=O)N1CCCC(C(=O)N2CCN(c3ccc(Cl)cc3)CC2)C1 (stereo not given) | 44* | 17 | -12 | 1.2 | 14
Cc1c(C(=O)NCc2cccnc2)oc2ccc(S(=O)(=O)N3CCCCC3)cc12 | 0 | 0 | -6 | 0.28 | 10
SMILES | PostGolgi ctrl | PostGolgi yeast | sEH act | Cav32 inh | sEH inh
CC1CC(C)CN(c2ncc3c(n2)CC(c2ccc(Cl)cc2)CC3=O)C1 (stereo not given) | 28 | 12 | 8 | -4.3 | -7
CN(C)S(=O)(=O)c1cccc(C(=O)NCc2ccco2)c1 | 12 | 22 | 12 | 0.42 | -9
CCCN(CCC)C(=O)C1CCN(c2cc(C)nc3c(-c4ccc(OC)c(OC)c4)c(C)nn23)CC1 | 6 | -4 | -6 | -1.4 | 6
CCc1nnc(NC(=O)C2Cc3ccccc3CN2S(=O)(=O)c2cccs2)s1 (stereo not given) | 14 | -5 | -9 | -0.14 | 8
COc1ccccc1C(c1nnnn1Cc1ccccc1)N1CCN(c2nc3ccccc3s2)CC1 (stereo not given) | 7 | 5 | . | -4.2* | .
CCOc1ccc(C2=NNC(c3cccs3)=Nc3ccc(OC)cc32)cc1 | . | . | 3 | -4.9* | 2
O=C(NCc1ccco1)C(c1ccco1)N(Cc1cccs1)C(=O)Cn1nnc2ccccc21 (stereo not given) | . | . | 10 | 0.96 | -7
Cc1ccc2cc(C)c3nnc(SCC(=O)Nc4nc5c(s4)CCCC5)n3c2c1C | 0 | 5 | -2 | -5.3* | 4
O=C(NCCc1ccncc1)C12CC3CC(CC(C3)C1)C2 | -4 | 8 | -6 | 0.037 | 8
CCN(C(=O)Cc1ccc(Br)cc1)C1CCCCC1 | 15 | 16 | 10 | -4.4* | -9
CNc1nc(Nc2ccc(C(C)=O)cc2)nc(OC(C(F)(F)F)C(F)(F)F)n1 | 30* | 7 | 2 | -0.61 | -2
O=C1CC(C(=O)N(c2ccc(F)cc2)C(C(=O)NC2CCCC2)c2ccccn2)CS1 (stereo not given) | 1 | -12 | 12 | 0.24 | -10
CCOc1cc(C)c(Cl)cc1S(=O)(=O)N1CCCC1 | 14 | -1 | -1 | -2.6 | 2

Screening data: PubChem BioAssay, several laboratories
